The text below walks through data of PubChem BioAssay (NCATS).

Assay [1] concerns the target Glucocorticoid receptor (Homo sapiens) (UniProt P04150). The assay is described as follows: qHTS assay for small molecule antagonists of glucocorticoid receptor signaling (AID 588533; active means well fitted inhibition curve with a large enough effect in the signal ratio, with a control signal flat, not every such curve was filed as active; the % refers to the signal ratio;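 further: cells stimulated with 2 nM dexamethasone as agonist; on the % scale 0 is the no-effect control and ±100 the full control effect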). A digest of the protocol: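 Antagonist-mode qHTS: compound titrations added to GRE-bla HeLa cells, then dexamethasone 2 nM final; 18 h, 37 C. CCF4 FRET fluorescence normalized to dexamethasone and DMSO; IC50 from Hill fit.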
A general note: Quantitative high-throughput screening tests each substance at several concentrations.

Assay [2] deals with Vitamin D3 receptor (Homo sapiens) (UniProt P11473). The assay can be described thus: qHTS assay for small molecule antagonists of vitamin D receptor signaling (AID 588541).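 Further: receptor activated by calcitriol during compound treatment; series mostly up to about 77 µM; on the % scale 0 is the no-effect control and ±100 the full control effect.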 A digest of the protocol: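 VDR-UAS-bla HEK293T cells (2000/well, 2% charcoal-stripped FBS) were treated with titrated compounds plus 1-alpha,25-dihydroxyvitamin D3 (50 nM or 3 nM final) for 16 h at 37 C. CCF4 beta-lactamase fluorescence was read; Hill fits gave IC50.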
Sequence of Vitamin D3 receptor (Homo sapiens) (P11473 whole entry, looked up): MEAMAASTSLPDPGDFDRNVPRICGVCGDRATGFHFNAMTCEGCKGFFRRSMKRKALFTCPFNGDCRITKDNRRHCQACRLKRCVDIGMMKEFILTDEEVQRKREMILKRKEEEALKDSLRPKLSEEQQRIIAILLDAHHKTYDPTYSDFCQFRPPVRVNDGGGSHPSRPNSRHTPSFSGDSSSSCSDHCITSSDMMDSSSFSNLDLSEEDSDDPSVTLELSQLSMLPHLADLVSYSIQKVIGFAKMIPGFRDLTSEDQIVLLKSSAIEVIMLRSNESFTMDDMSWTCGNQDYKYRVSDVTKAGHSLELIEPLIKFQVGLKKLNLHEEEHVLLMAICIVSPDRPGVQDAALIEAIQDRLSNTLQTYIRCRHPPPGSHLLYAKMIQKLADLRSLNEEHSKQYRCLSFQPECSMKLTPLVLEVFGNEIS

Assay [3] has as its target Thyroid hormone receptor beta (Homo sapiens) (UniProt P10828). The assay is described as follows: qHTS assay for small molecule agonists of thyroid hormone receptor beta signaling (AID 588545).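 Further: 0% = DMSO only and 100% = 10 nM T3.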 A digest of the protocol:
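TR-UAS-bla GripTite HEK 293 cells (2500/well, medium with 2% charcoal/dextran FBS) were treated in agonist mode for 18 h at 37 C, titrated. Beta-lactamase was read by CCF4 ratio after 2 h; normalized to 10 nM T3 (100%) and DMSO, Hill-fitted for EC50 and efficacy.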

A short description of assay [4]: qHTS assay for small molecule antagonists of retinoid X receptor alpha signaling (AID 588546).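 Further: cells stimulated with 9-cis-retinoic acid as agonist; on the % scale 0 is the no-effect control and ±100 the full control effect.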 The following applies: HEK293T RXRa-UAS-bla, beta-lactamase ratio, antagonist mode; measured here: W530 green channel, cytotoxicity proxy. A digest of the protocol:
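Beta-lactamase reporter inhibition, read as CCF4 fluorescence ratio (ex 405, em 460/530 nm) after 2 h at RT. HEK293T UAS-bla cells, 2500/well, were stimulated with 9-cis-RA at 500 or 100 nM final alongside test compound for 18 h at 37 C.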

In assay [5] the target is Voltage-gated inwardly rectifying potassium channel KCNH2 (Homo sapiens) (UniProt Q12809). The assay can be described thus: qHTS Assay for Small Molecule Inhibitors of the Human hERG Channel Activity (AID 588834; active means well fitted curve in the direction sought with a large enough effect; an effect the other way counts as inactive or inconclusive;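 further: top concentration of the series differs between compounds; on the % scale 0 is the no-effect control and ±100 the full control effect; lower thallium flux fluorescence means stronger hERG block; nearly all actives have a fitted effect of over 50% in size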). A digest of the protocol: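 hERG-BacMam U2OS, 2000 cells/well; 0.7X FluxOR loading 1 hr RT dark; cpd ~10 min 37 °C; stim buffer; FDSS fluorescence 2 min @ 1 s; AC50 Hill fit.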
Sequence of Voltage-gated inwardly rectifying potassium channel KCNH2 (Homo sapiens) (Q12809 whole entry, looked up): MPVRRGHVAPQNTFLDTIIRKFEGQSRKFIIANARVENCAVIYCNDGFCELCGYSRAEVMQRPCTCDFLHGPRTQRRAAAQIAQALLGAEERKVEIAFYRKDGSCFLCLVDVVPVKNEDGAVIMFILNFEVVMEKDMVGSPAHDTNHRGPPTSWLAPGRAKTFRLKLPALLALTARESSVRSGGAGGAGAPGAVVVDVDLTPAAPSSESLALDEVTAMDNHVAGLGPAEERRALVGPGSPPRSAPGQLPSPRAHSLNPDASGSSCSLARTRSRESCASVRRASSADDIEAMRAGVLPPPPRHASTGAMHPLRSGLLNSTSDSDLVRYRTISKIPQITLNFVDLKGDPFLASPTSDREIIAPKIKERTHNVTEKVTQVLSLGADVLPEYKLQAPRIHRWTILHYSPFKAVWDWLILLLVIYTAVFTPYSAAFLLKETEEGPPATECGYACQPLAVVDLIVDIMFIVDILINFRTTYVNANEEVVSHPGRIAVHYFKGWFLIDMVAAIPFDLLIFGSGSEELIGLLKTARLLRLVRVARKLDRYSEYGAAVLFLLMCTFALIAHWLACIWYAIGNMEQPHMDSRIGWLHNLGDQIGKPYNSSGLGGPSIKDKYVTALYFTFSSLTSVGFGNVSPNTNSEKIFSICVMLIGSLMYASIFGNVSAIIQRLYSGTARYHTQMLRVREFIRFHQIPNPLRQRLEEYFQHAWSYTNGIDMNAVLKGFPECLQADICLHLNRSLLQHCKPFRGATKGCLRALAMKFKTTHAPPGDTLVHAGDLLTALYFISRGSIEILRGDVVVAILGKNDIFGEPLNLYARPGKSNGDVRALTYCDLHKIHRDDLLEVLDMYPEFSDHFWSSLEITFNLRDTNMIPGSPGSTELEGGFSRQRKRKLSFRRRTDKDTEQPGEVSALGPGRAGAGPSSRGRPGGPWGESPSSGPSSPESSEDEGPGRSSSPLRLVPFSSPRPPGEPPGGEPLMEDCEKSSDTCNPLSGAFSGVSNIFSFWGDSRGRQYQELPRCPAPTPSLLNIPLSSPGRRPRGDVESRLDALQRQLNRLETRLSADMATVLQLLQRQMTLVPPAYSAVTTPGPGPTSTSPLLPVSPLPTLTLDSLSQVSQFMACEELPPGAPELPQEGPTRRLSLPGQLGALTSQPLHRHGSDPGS

Assay [6] deals with Luciferin 4-monooxygenase (Photinus pyralis) (UniProt P08659). The assay is described as follows: Biochemical firefly luciferase enzyme assay for NPC (AID 624030; active means well fitted curve in the direction sought with a large enough effect; an effect the other way counts as inactive or inconclusive;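 further: purified P. pyralis luciferase at 10 nM with luciferin and ATP substrate; series mostly up to about 59 µM; 0% = DMSO and -100% = full luciferase inhibition by PTC124 control; nearly all actives have a fitted effect of over 70% in size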). A digest of the protocol: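 Counter-screen for direct inhibition of the luciferase enzyme by approved-drug library compounds, run at 10 nM enzyme in 50 mM Tris acetate (final). Luminescence was read within 5 min of enzyme-buffer addition and normalized to PTC124 versus DMSO (0%).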

Assay [7] is described as follows: S16 Schwann cell viability assay (CellTiter-Glo assay) (AID 624031; active means well fitted curve in the direction sought with a large enough effect; an effect the other way counts as inactive or inconclusive;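 further: cellular ATP luminescence as a viability measure; series mostly up to about 58 µM; plate controls were DMSO-treated cells for no effect and cell-free wells for full effect; nearly all actives have a fitted effect of over 70% in size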). A digest of the protocol:
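Native S16 rat Schwann cells in DMEM/10% FBS without phenol red were incubated overnight, then exposed to compounds for 24 h at 37 °C/5% CO2. Viability was read as ATP luminescence (CellTiter-Glo), normalized to no-cell wells and DMSO (0%).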
In general terms: Cellular ATP, detected with luciferase, serves as a proxy for viable cell number.

Assay [8] can be described thus: S16 Schwann cell PMP22 intronic element firefly luciferase assay (AID 624032; active means well fitted curve in the direction sought with a large enough effect; an effect the other way counts as inactive or inconclusive;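 further: series mostly up to about 58 µM; plate controls were DMSO for no effect and PTC124 positive control mean for full effect; nearly all actives have a fitted effect of over 30% in size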). A digest of the protocol:
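Rat S16 Schwann cells stably carrying a PMP22 intronic element-driven Fluc reporter were seeded overnight, then exposed to compounds for 24 h at 37 °C. Luminescence was normalized to PTC124 (positive control) and DMSO (0% activity).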

Assay [9] addresses Bile acid receptor (Homo sapiens) (UniProt Q96RI1). The assay can be described thus: qHTS assay for small molecule antagonists of farnesoid X receptor signaling (AID 588526). Further: on the % scale 0 is the no-effect control and ±100 the full control effect. A digest of the protocol:
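Concentration-response titrations were fitted to the Hill equation for half-maximal inhibition and maximal response, with data normalised to 50 uM chenodeoxycholic acid and DMSO control wells. Cells: FXR-UAS-bla HEK293T, dialyzed FBS.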

Assay [10] addresses Glucocorticoid receptor (Homo sapiens) (UniProt P04150). The assay can be described thus: qHTS assay for small molecule agonists of glucocorticoid receptor signaling (AID 588532; active means well fitted curve in the direction sought with a large enough effect in the signal ratio, with a control signal flat; the % refers to the signal ratio;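 further: 100% = dexamethasone at 0.1 µM and 0% = DMSO only wells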). The following applies: HeLa MMTV-bla, beta-lactamase ratio, agonist, 18 h; stronger effect = higher value; percent of dexamethasone control, DMSO zero. A digest of the protocol: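 Stimulation of a glucocorticoid response element-driven beta-lactamase gene was measured in HeLa cells. Responses were scaled between DMSO basal and 0.1 uM dexamethasone, then fitted for half-maximal stimulation.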

The nature of assay [11]: qHTS assay for small molecule antagonists of peroxisome proliferator-activated receptor delta signaling (AID 588535; active means well fitted inhibition curve with a large enough effect in the signal ratio, with a control signal flat, not every such curve was filed as active; the % refers to the signal ratio;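 on max response: cells co-treated with a PPAR-delta agonist as stimulator during compound exposure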). To be noted: HEK293T PPARd-UAS-bla, beta-lactamase FRET ratio, 18 h; 460 nm channel. A digest of the protocol:
(§1)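 GeneBLAzer PPAR-delta-UAS-bla HEK293T cells in medium with 2% charcoal/dextran FBS were preincubated 5 hrs at 37 C, then given compounds, incubated 18 hrs at 37 C, and read by CCF4 beta-lactamase fluorescence; IC50 from Hill fits.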

For assay [12], the target named is Peroxisome proliferator-activated receptor delta (Homo sapiens) (UniProt Q03181). The assay is described as above. A digest of the protocol: as §1
Sequence of Peroxisome proliferator-activated receptor delta (Homo sapiens) (Q03181 whole entry, looked up): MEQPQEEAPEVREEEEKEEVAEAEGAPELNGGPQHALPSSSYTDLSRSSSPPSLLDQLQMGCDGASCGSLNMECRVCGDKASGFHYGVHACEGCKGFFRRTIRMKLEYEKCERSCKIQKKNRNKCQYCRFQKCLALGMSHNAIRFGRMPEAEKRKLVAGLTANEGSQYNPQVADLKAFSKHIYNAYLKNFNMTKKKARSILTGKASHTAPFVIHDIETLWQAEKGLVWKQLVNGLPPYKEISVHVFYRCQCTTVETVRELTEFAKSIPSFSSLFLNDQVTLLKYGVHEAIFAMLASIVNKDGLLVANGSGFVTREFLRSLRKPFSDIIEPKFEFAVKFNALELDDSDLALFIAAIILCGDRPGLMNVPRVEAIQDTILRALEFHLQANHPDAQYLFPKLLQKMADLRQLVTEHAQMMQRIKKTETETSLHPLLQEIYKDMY
The target of assay [13] is Peroxisome proliferator-activated receptor gamma (Homo sapiens) (UniProt P37231). The assay is described as follows: qHTS assay for small molecule antagonists of peroxisome proliferator-activated receptor gamma signaling (AID 588537; active means well fitted inhibition curve with a large enough effect in the signal ratio, with a control signal flat, not every such curve was filed as active; the % refers to the signal ratio;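 further: reporter cells co-stimulated with 50 nM rosiglitazone agonist during compound treatment; % of control where 0% means no effect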). A digest of the protocol: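 PPAR-gamma-UAS-bla HEK293 cells (3000/well, 1% charcoal/dextran-stripped FBS) were preincubated 6-6.5 h at 37 C, given titrated compounds, then stimulated with 50 nM rosiglitazone for 16 h. Beta-lactamase activity was read with CCF4 dye; IC50 came from Hill fits.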
Sequence of Peroxisome proliferator-activated receptor gamma (Homo sapiens) (P37231 whole entry, looked up): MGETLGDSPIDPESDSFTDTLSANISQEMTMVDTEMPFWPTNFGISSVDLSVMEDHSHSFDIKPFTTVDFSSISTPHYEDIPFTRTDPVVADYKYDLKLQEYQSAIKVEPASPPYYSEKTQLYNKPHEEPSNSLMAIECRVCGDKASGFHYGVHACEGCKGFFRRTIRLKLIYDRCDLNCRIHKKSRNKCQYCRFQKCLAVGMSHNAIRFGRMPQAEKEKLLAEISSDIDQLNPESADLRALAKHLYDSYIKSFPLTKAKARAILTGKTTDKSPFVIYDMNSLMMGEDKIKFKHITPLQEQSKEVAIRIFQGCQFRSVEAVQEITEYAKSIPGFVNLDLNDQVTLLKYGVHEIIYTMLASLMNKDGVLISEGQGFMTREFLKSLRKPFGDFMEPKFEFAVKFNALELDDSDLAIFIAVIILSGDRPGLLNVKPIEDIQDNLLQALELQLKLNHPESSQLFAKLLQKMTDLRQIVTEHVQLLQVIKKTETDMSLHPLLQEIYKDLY

Assay [14] is described as follows: qHTS assay for small molecule agonists of retinoid X receptor alpha signaling (AID 588544).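 On activation: 0% = DMSO basal wells and 100% = reference agonist.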 To be noted: HEK293T RXRa-UAS-bla, beta-lactamase reporter, 18 h; 530 nm emission.
For assay [15], the target named is Retinoic acid receptor RXR-alpha (Homo sapiens) (UniProt P19793). Described as above.
Sequence of Retinoic acid receptor RXR-alpha (Homo sapiens) (P19793 whole entry, looked up): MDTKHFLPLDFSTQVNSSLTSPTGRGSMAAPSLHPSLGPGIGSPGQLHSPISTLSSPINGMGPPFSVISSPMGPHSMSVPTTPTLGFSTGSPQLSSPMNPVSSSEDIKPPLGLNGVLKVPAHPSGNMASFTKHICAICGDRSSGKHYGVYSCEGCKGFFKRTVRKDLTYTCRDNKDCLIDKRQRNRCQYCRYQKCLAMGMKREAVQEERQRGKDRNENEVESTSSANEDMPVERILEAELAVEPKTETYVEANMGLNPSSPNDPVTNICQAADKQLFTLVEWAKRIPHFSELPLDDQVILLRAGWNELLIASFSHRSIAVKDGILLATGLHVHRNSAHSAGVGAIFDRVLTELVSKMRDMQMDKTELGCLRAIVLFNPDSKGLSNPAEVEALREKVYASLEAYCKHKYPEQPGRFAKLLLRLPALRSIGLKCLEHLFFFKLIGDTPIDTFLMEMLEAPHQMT
The target of assay [16] is Thyroid hormone receptor beta (Homo sapiens) (UniProt P10828). The assay is described as follows: qHTS assay for small molecule antagonists of thyroid hormone receptor beta signaling (AID 588547; active means well fitted inhibition curve with a large enough effect in the signal ratio, with a control signal flat, not every such curve was filed as active; the % refers to the signal ratio). To be noted: TR-UAS-bla HEK293, beta-lactamase ratio, antagonist mode, 18 h. A digest of the protocol: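 TR-UAS-bla GripTite HEK293 cells in 2% charcoal/dextran FBS medium were preincubated 4 h at 37 C, given compound (0.59 nM to 92 uM) plus 0.4 nM T3 (final) for 18 h, then CCF4 for 2 h at RT; Hill fit gave IC50.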
Sequence of Thyroid hormone receptor beta (Homo sapiens) (P10828 whole entry, looked up): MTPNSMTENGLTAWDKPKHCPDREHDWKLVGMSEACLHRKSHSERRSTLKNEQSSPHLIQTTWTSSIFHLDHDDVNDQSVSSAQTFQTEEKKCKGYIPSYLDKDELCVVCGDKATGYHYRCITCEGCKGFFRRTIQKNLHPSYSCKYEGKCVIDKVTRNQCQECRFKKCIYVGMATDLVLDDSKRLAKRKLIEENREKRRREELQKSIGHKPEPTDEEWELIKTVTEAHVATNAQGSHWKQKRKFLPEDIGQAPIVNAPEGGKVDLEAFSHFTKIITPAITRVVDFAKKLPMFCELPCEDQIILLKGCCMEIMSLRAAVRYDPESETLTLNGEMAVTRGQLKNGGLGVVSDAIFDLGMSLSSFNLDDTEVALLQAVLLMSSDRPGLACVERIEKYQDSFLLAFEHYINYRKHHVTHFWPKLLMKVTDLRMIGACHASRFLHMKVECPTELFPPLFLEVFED

The target in assay [17] is Estrogen receptor (Homo sapiens) (UniProt P03372). The assay can be described thus: qHTS assay for small molecule agonists of estrogen receptor alpha signaling (AID 588514).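 Further: 0% = vehicle only and 100% = reference agonist; nearly all actives have a fitted effect of over 70% in size.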 A digest of the protocol: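 ER-alpha-UAS-bla GripTite HEK 293 cells in medium with 2% charcoal/dextran-treated FBS were treated with compound titrations at 37 C for 18 hrs; beta-lactamase reporter read by CCF4 fluorescence after 2 hrs at RT.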
Sequence of Estrogen receptor (Homo sapiens) (P03372 whole entry, looked up): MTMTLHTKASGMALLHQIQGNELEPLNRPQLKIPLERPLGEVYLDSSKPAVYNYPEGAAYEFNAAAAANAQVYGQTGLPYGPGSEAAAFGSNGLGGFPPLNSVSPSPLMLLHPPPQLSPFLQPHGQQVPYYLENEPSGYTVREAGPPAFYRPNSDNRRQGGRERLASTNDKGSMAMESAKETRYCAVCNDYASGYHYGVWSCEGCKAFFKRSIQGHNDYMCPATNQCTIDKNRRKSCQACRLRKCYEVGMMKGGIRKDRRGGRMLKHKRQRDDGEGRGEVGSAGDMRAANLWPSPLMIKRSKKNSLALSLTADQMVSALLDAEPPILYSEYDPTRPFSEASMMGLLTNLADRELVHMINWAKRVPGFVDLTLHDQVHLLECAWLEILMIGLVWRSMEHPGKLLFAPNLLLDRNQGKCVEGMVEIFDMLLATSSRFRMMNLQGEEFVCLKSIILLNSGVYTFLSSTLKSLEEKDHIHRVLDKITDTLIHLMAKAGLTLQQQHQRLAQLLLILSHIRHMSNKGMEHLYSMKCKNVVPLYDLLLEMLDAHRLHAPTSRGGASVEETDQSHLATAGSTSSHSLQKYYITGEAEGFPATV

In assay [18] the target is Vitamin D3 receptor (Homo sapiens) (UniProt P11473). The assay is described as follows: qHTS assay for small molecule agonists of vitamin D receptor signaling (AID 588543).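 Further: 0% = DMSO basal and 100% = reference agonist control.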 A digest of the protocol: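 Reporter cells (HEK293T, VDR-UAS-bla) were seeded in medium with 2% charcoal-stripped serum and incubated 5 h, then compounds in concentration series were added for 16 h at 37 °C. Stimulation was scaled between DMSO basal and 50 nM 1α,25-dihydroxyvitamin D3.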

Several values for one entry are separate records, joined by “and”; a condition that tells them apart may be missing. Equal values may be shown once. Records with an inconclusive call do not appear. Activity calls are given as the source filed them. Unless noted, the call rests on the fitted dose curve.

Sequence of Glucocorticoid receptor (Homo sapiens) (P04150 whole entry, looked up): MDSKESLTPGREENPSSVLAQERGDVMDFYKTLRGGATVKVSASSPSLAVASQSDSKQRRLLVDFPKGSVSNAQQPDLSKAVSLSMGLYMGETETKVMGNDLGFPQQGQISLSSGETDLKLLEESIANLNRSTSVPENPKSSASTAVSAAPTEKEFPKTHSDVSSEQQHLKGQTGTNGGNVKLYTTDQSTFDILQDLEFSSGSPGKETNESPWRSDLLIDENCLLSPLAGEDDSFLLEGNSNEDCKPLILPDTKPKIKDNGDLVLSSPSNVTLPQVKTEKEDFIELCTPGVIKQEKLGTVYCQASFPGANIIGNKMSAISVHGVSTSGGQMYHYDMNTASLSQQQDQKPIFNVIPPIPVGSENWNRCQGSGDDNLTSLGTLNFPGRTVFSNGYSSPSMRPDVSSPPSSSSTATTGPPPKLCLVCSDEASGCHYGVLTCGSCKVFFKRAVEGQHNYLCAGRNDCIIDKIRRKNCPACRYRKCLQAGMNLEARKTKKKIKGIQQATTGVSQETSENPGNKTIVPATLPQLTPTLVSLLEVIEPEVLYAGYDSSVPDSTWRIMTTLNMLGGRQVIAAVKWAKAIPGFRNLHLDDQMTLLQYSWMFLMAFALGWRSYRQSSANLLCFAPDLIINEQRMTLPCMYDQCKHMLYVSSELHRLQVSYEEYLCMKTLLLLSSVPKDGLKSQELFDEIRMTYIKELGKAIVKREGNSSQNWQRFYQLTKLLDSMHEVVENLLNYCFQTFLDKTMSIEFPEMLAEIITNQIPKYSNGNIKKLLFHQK

As for `C[C@H]1C[C@H]2[C@@H]3CCC4=CC(=O)C=C[C@]4(C)[C@@]3(F)[C@@H](O)C[C@]2(C)[C@@]1(O)C(=O)CO`, the molecule was classed as inactive in assay [1], in assay [2] and in assay [3]. In assay [4], the max response stood at 8.66%. The Potency result in [5], in [6], in [7] and in [8] was “inactive” in each case.
Turning to `IC(I)I`, the Potency result in [9], in assay [5], in assay [7] and in [8] was “inactive” each time. Moreover, in assay [10], the activation is 16.8% (inactive) and -7.64% (inactive). Besides, the molecule was called inactive in assay [1], in assay [12], in assay [13], in [15] and in assay [3]. Further, the max response in [11] is 3.49% and 21.3%; in assay [14], 19.8%; in [4] it was -9.02% and 2.26%. In addition, the activity change % (negative = inhibition) in assay [16] was 1.7% (inactive) and 9.81% (inactive).
For `O=C(O)C1CCCN1` (stereo not given), the Potency entry in [5] is “inactive”.
In the case of `CCCCC/C=C\C/C=C\CCCCCCCC(=O)O`, the Potency entry in assay [17], in [9], in assay [5], in [6] and in assay [8] was “inactive” throughout. For the same molecule, the max response in assay [11] is 53% and -23.8%; in assay [14], -2.55%; in assay [4] it was 2.1%. Moreover, the outcome in assay [12], in [13], in assay [2], in assay [18], in assay [15] and in assay [3] was inactive. In addition, in [16], the activity change % (negative = inhibition) is 8.73% (inactive) and 0.41% (inactive).
As for `CCC(=O)O[C@]1(C(=O)CCl)[C@@H](C)C[C@H]2[C@@H]3C[C@H](F)C4=CC(=O)C=C[C@]4(C)[C@@]3(F)[C@@H](O)C[C@@]21C`, the Potency entry in assay [5] was “inactive”.
On the same count and under the same terms, next, `CO[C@@H]1[C@@H](O[C@@H]2O[C@H](C)[C@@H](O[C@H]3C[C@@](C)(O)[C@@H](OC(=O)CC(C)C)[C@H](C)O3)[C@H](N(C)C)[C@H]2O)[C@@H](CC=O)C[C@@H](C)C(=O)/C=C/C2OC2C[C@@H](C)OC(=O)C[C@H]1OC(C)=O` (stereo not given in full): “inactive”; `CC1(C)O[C@@H]2C[C@H]3[C@@H]4CCC5=CC(=O)C=C[C@]5(C)[C@H]4[C@@H](O)C[C@]3(C)[C@]2(C(=O)CO)O1`: “inactive”.
As for `CC(O)CO` (stereo not given), the Potency result in assay [17], in [9], in [5], in assay [6], in assay [7] and in assay [8] was “inactive” in each case. Further, in assay [10], the activation was -4.49% (inactive) and -3.73% (inactive). Moreover, the result in assay [1], in [12], in assay [13], in assay [2], in [18] and in [15] was inactive. Moreover, the molecule was classed as inactive in assay [3]. Also, the max response was 21.4% and -10.4% in assay [11]; -9.84% and -15.2% in assay [14]; -2.37% and -5.47% in assay [4]. Besides, the activity change % (negative = inhibition) in assay [16] is 11.6% (inactive) and -10.9% (inactive).
`CCOC(C)=O`: the Potency entry in assay [17], in assay [5], in [6], in [7] and in assay [8] was “inactive” each time. The activation in assay [10] is -2.25% (inactive). Besides, the result in assay [1], in assay [12], in assay [13], in [2], in [18] and in assay [15] was inactive. Also, the result in assay [3] was inactive. The max response in assay [11] was -20.7%; in assay [14], -19.8%. The activity change % (negative = inhibition) in [16] was -2.37% (inactive).
